For experiment [1], the system named is Zika virus NS2B-NS3 protease (unlinked complex). As to the kind of experiment: Primary screen GU Rhodamine qHTS for Zika virus inhibitors: Unlinked NS2B-NS3 protease assay (AID 1347159). Further: nearly all actives have a fitted effect of over 60% in size. Summed up:
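Unlinked NS2B/NS3, 25 nM; Rhod110 peptide, 1.5 microM; compounds, up to 114 microM. Reaction run 15 min at RT in 10 mM Tris-HCl pH 8.0, 0.01% Tween 20; kinetic fluorescence change fitted with a 4-parameter Hill model.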
In general terms: In qHTS, concentration-response curves come from the screen itself.

The subject of experiment [2] is Zika virus NS2B-NS3 protease (linked construct). Description: Primary screen NINDS Rhodamine qHTS for Zika virus inhibitors (AID 1347160). Further: nearly all actives have a fitted effect of over 55% in size. The essentials: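 Single-chain NS2B-NS3 protease, 25 nM, pH 8.0; compounds preincubated 15 min. Activity: Rhodamine110 release from 1.5 microM substrate over 15 min, room temperature, data fitted to 4-parameter Hill.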

The structures appear in SMILES notation. Results filed as inconclusive are left out. Values without a mark were called inactive. Activity calls are given as the source filed them. The call rests on the fitted dose curve; in most records, active means well fitted inhibition curve with a large enough effect; inconclusive means small, poorly fitted or top-dose-only effect; inactive means no such curve, though single readings can be large or run the other way.
On the % scale 0 is the no-effect control and ±100 the full control effect.

As for `O=C(c1ccc(/C=C/c2n[nH]c3ccccc23)cc1)N1CCNCC1`, the Potency entry in experiment [1] and in experiment [2] was “inactive” in each case.
Consider `COc1ccc2nc(S(=O)(=O)Cc3ncc(C)c(OC)c3C)[nH]c2c1`, for which the Potency entry in experiment [1] and in experiment [2] was “inactive” each time.
Take `COc1ccc(CCO[C@@H]2CCCC[C@H]2N2CC[C@@H](O)C2)cc1OC`: the Potency result in experiment [1] and in experiment [2] was “inactive” each time.
Turning to `CCc1cnn2c(NCc3ccc[n+]([O-])c3)cc(N3CCCCC3CCO)nc12` (centres undefined), the Potency entry in experiment [1] and in experiment [2] was “inactive” throughout.
As to `CC1(C)CCCC2(C)C1C(O)C=C(CO)C2(O)CO` (centres undefined), the Potency result in experiment [1] and in experiment [2] was “inactive” in each case.
Consider `O=C(O)C(O[C@@H]1O[C@H](CO[C@@H]2O[C@H](CO)[C@@H](O)[C@H](O)[C@H]2O)[C@@H](O)[C@H](O)[C@H]1O)c1ccccc1` (some centres undefined), for which the Potency entry in experiment [1] and in experiment [2] was “inactive” in each case.
As to `C/C=C/C=C/C(=O)N1CC[C@]23c4ccccc4N[C@H]4N(C)c5cccc6c5[C@@]42CCN([C@H]6C2OC2(C)C)[C@H]13` (some centres undefined), the Potency entry in experiment [1] and in experiment [2] was “inactive” throughout.
`COC(=O)C12C(=O)C(C)=C(O)C1(C)C(C)=CC1C3(CO)CCC(O)C(C)(C)C3CCC12C` (centres undefined): the Potency result in experiment [1] and in experiment [2] was “inactive” throughout.
As for `CN(C)c1nc(NC2CCC(NCCc3ccc(Br)cc3OC(F)(F)F)CC2)nc2ccccc12` (centres undefined), the Potency entry in experiment [1] and in experiment [2] was “inactive” in each case.
On to `O=C1CC2(CCCC2)[C@H](O)C(=O)N1CCCCN1CCN(c2ncccn2)CC1`, for which the Potency entry in experiment [1] and in experiment [2] was “inactive” throughout.
Take `C/C=C(/COC(=O)/C(C)=C/C)C(=O)OC(CC)c1ccc(OC)c(OC)c1` (centres undefined): the Potency entry in experiment [1] and in experiment [2] was “inactive” each time.
For `C=C[C@H]1C(O[C@@H]2O[C@H](CO)[C@@H](O)[C@H](O)[C@H]2O)OC=C2C(=O)N3CCc4c([nH]c5ccccc45)[C@H]3C[C@H]21` (some centres undefined), the Potency entry in experiment [1] and in experiment [2] was “inactive” throughout.
Regarding `CC[C@@H](O)C[C@@H]1C(C)=C[C@@H]2CCCC[C@@H]2[C@@]1(C)C(=O)O`, the Potency entry in experiment [1] and in experiment [2] was “inactive” each time.
Consider `CC(=O)O[C@]1(C(C)=O)CC[C@H]2[C@@H]3C[C@H](C)C4=CC(=O)C=C[C@]4(C)[C@@]3(F)[C@@H](O)C[C@@]21C`, for which the Potency result in experiment [1] and in experiment [2] was “inactive” each time.
In the case of `COc1cc(NC(=O)Nc2cccc(CNC(=O)O[C@H]3CCOC3)c2)ccc1-c1cnco1`, the Potency result in experiment [1] and in experiment [2] was “inactive” each time.
In the case of `CC1(C)CC[C@]2(C(=O)O[C@@H]3O[C@H](CO)[C@@H](O)[C@H](O)[C@H]3O)CC[C@]3(C)C(=CCC4[C@@]5(C)CC[C@H](O[C@@H]6O[C@H](C(=O)O)[C@@H](O)[C@H](O[C@@H]7O[C@H](CO)[C@H](O)[C@H](O)[C@H]7O)[C@H]6O)C(C)(C)C5CC[C@]43C)C2C1` (some centres undefined), the Potency entry in experiment [1] and in experiment [2] was “inactive” each time.
On to `COc1ccc(C2=N[C@@H](c3ccc(Cl)cc3)[C@@H](c3ccc(Cl)cc3)N2C(=O)N2CCNC(=O)C2)c(OC(C)C)c1`, for which the Potency entry in experiment [1] and in experiment [2] was “inactive” each time.
Regarding `C=C[C@@](C)(O)CC/C=C(\C)C(=O)O[C@@H]1[C@@H]2O[C@]2(C)[C@H]2[C@H](O[C@@H]3O[C@H](CO)[C@@H](O)[C@H](O)[C@H]3O)OC=C[C@@]12O`, the Potency entry in experiment [1] and in experiment [2] was “inactive” each time.
In the case of `C[C@@H]1O[C@@H](O[C@H]2[C@H](O[C@H]3CC[C@@]4(C)C(CC[C@]5(C)C4CC=C4[C@@H]6CC(C)(C)CC[C@]6(C(=O)O[C@@H]6OC[C@H](O)[C@H](O)[C@H]6O[C@@H]6O[C@@H](C)[C@H](O[C@@H]7O[C@H](CO)[C@@H](O)[C@H](O)[C@H]7O)[C@H](O)[C@H]6O)[C@H](O)C[C@]45C)C3(C)C)O[C@H](CO)[C@@H](O[C@@H]3OC[C@@H](O)[C@H](O)[C@H]3O)[C@@H]2O)[C@H](O)[C@H](O)[C@H]1O` (some centres undefined), the activity change, negative = inhibition in experiment [1] was -6.95% [at 19.1 µM]; in experiment [2], -3.53% [at 10.7 µM].
As for `C=CC(=O)Nc1cccc(Nc2nc(Nc3ccc(N4CCN(C(C)=O)CC4)cc3OC)ncc2C(F)(F)F)c1`, the Potency result in experiment [1] and in experiment [2] was “inactive” each time.
Regarding `COC(=O)C1=COC(O[C@@H]2O[C@H](CO)[C@@H](O)[C@H](O)[C@H]2O)[C@H]2[C@@H]1[C@H](OC(=O)CCc1ccc(O)cc1)C[C@]2(C)O` (some centres undefined), the Potency result in experiment [1] and in experiment [2] was “inactive” throughout.
`CCOc1cc(C(=O)N2CCC(N3CCN(C)CC3)CC2)ccc1Nc1ncc2c(n1)N(C1CCCC1)c1ccccc1C(=O)N2C`: the Potency entry in experiment [1] and in experiment [2] was “inactive” in each case.
For the compound `CO[C@H]1/C=C/[C@@](C)(O)/C=C/C(=O)O[C@H](C)[C@@H](C)CC/C=C/1C`, the Potency entry in experiment [1] and in experiment [2] was “inactive” in each case.
`COc1cc2c(cc1O)[C@H](c1ccc(O[C@@H]3O[C@H](CO)[C@@H](O)[C@H](O)[C@H]3O)c(OC)c1)[C@@H](CO)[C@](O)(CO)C2`: the Potency result in experiment [1] and in experiment [2] was “inactive” each time.
For the compound `CCC(C)C(=O)O[C@H]1CCC=C2C=C[C@H](C)[C@H](CC[C@@H](O)C[C@@H](O)CC(=O)O)[C@H]21` (some centres undefined), the Potency result in experiment [1] and in experiment [2] was “inactive” each time.
As for `CC(=O)N[C@H]1[C@H](O[C@H]2CC[C@@]3(C)C(CC[C@]4(C)C3CC=C3C5CC(C)(C)CC[C@]5(C(=O)O)[C@H](O)C[C@]34C)C2(C)C)O[C@H](CO[C@@H]2OC[C@H](O)[C@H](O)[C@H]2O[C@@H]2OC[C@@H](O)[C@H](O)[C@H]2O)[C@@H](O)[C@@H]1O` (some centres undefined), the Potency entry in experiment [1] and in experiment [2] was “inactive” throughout.
For the compound `CNC(C)C(=O)NC(C(=O)N1CCCC1c1nc(C(=O)c2ccc(F)cc2)cs1)C1CCCCC1` (centres undefined), the Potency result in experiment [1] and in experiment [2] was “inactive” each time.

For the origin of these results see PubChem BioAssay (NCATS).
